Reference: PubChem BioAssay AID2732 (Emory University Molecular Libraries Screening Center, 2010)
“And” between values parts separate entries of the source, which are not always exact repeats. Equal entries are not always repeated. The whole screen tested about 220,000 compounds, of which about 8,200 (3.7%) were called active.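 How the source made its calls: active means compounds that reduced the stress-induced luciferase reporter signal by more than about 70% of percent inhibition (limit read from the data); inactive means the rest.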 The list comes from a sample in which actives are over-represented; it also holds similar structures and randomly drawn compounds.

Assay: inhibitors of CHOP promoter induction, primary screen, cell-based, unfolded protein response, luciferase reporter (AID 2732);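 further: 0% = tunicamycin plus vehicle and 100% = wells without tunicamycin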
Conditions: CHO-K1 CHOP-promoter luciferase, tunicamycin-induced, 15-18 h; at 10 µM; stronger effect = higher value

Row | SMILES | inhibition
1 | Cc1c(NC(=O)CN2C(=O)C(=O)N(Cc3ccccc3)C2=O)c(=O)n(-c2ccccc2)n1C | -4.43% (inactive)
2 | CC(Nc1nc(N2CCCC2)nc2ccccc12)c1ccccc1 (centres undefined) | 34.2% (inactive)
3 | CCOc1ccc(N=C2NC(=O)S/C2=C\c2ccc(O)cc2)cc1 | 64.1% (inactive)
4 | O=C(Nc1n[nH]c(C(F)(F)F)n1)c1cccs1 | 3.43% (inactive)
5 | Cc1nc(-c2ccccc2)sc1-c1nnc(C2CC2)o1 | -9.64% (inactive)
6 | O=C(Nc1ncc2c(n1)CC(c1ccco1)CC2=O)c1ccc(Cl)cc1 (centres undefined) | 33.8% (inactive)
7 | Cc1ccc(-c2nn(-c3ccccc3)cc2C(=O)Nc2cccc(S(=O)(=O)N3CCOCC3)c2)cc1 | 40% (inactive)
8 | Cc1csc(/N=C/N(C)C)c1C#N | 11.2% (inactive)
9 | Cc1ccc(NC(=O)NC(=O)N(C2CCCCC2)S(=O)(=O)c2ccccc2)cc1 | 84% (active)
10 | O=c1oc2ccccc2cc1-c1csc(Nc2ccc(O)cc2)n1 | -72.5% (inactive)
11 | CCOC(=O)C1CCN(C(=O)Nc2ccc(C)c(Cl)c2)CC1 | 1.94% (inactive)
12 | CCCCOC(=O)c1ccc(N2C(=O)CC(N3CCN(C/C=C/c4ccccc4)CC3)C2=O)cc1 (centres undefined) | 81.1% (active)
13 | Cc1nnc(N/N=C/c2cccs2)[nH]c1=O | 10.9% (inactive)
14 | C/C(=N/NC(=O)c1ccc(NC(=O)c2ccc(F)cc2)cc1)c1ccccc1 | 52% (inactive)
15 | O=C(CSc1nnnn1-c1ccc(O)cc1)c1ccc(F)cc1 | 17% (inactive)
16 | O=C(COc1ccc(/C=N/NC(=O)c2ccc(O)cc2)cc1)Nc1ccc([N+](=O)[O-])cc1 | 0.44% (inactive)
17 | Nc1nc(CC(=O)CSc2ccc(Cl)cc2)nc(Nc2ccc(F)cc2)n1 | 81.9% (active)
18 | CC(C)Cc1nc(Cl)c(C#N)c2c1CCC2 | 17.9% (inactive)
19 | C=C(C)COc1ccc(-c2nc(N)ncc2-c2ccccc2OC)c(O)c1 | 7.39% (inactive)
20 | Cc1cccc(NC(=O)c2cccc(C(F)(F)F)c2)c1 | 2.04% (inactive)
21 | CCN1CCN(c2cc3nc(C)n(Cc4ccccc4)c(=O)c3cc2NC(=O)c2ccccc2F)CC1 | 95.7% (active)
22 | O=C(Nc1cccnc1Oc1ncnc2cc(Cl)ccc12)c1ccc(F)cc1 | -24.4% (inactive)
23 | O=C(O)C(F)(F)C(NCc1ccccc1)c1ccccc1 (centres undefined) | -11.7% (inactive)
24 | CCOC(=O)c1c(C)nn(-c2ncccc2NC(=O)CCC(=O)O)c1C | 15.2% (inactive)
25 | COc1ccc2nc(NC(=O)c3ccc(Br)s3)sc2c1 | 95.9% (active)

Row | SMILES | inhibition
26 | Cc1ccc(N2C(=O)CC(N3CCSCC3)C2=O)c(C)c1 (centres undefined) | 19.1% (inactive)
27 | CN(C)S(=O)(=O)c1ccc(Cl)c(NC(=O)COC(=O)CC(NC(N)=O)c2ccc(Cl)cc2)c1 (centres undefined) | -8.1% (inactive)
28 | CCCOc1ccc(Cc2c(Cl)nc(SC)nc2NC)cc1 | 97.5% (active)
29 | COC(=O)/C=C(\Oc1ccccc1)C1(O)CCCCC1 | 7.27% (inactive)
30 | CCOC(=O)c1ccc(N2C(=O)CC(N3CCC(C(=O)OCC)CC3)C2=O)cc1 (centres undefined) | 1.79% (inactive)
31 | O=C(NNS(=O)(=O)c1ccccc1C(F)(F)F)c1cc2ncc(C(F)(F)F)cc2s1 | -0.25% (inactive)
32 | CC(C)C(c1nnnn1Cc1ccccc1)N1CCC(C(N)=O)CC1 (centres undefined) | 76.1% (active)
33 | C=CCN(CC=C)S(=O)(=O)c1ccc(C(=O)Nc2sc3c(c2C(N)=O)CCCCC3)cc1 | 41% (inactive)
34 | CN(Cc1nc(-c2cnccn2)no1)Cc1n[nH]c2c1CCCCC2 | 0.16% (inactive)
35 | Nc1nc(SC23CC4CC(CC(C4)C2)C3)ns1 | 11.6% (inactive)
36 | O=C(Cn1nnc(N2CCCCC2)n1)c1ccc(Cl)c(Cl)c1 | 6.73% (inactive)
37 | O=C(CSc1nc(-c2ccco2)cc(C(F)(F)F)n1)NCc1cccs1 | 30.9% (inactive)
38 | O=C(NNc1ncnc2c1cnn2-c1ccccc1)c1ccco1 | 2.45% (inactive)
39 | COc1cc(C=O)ccc1Oc1nnnn1-c1ccccc1 | 4.01% (inactive)
40 | CC(C)CN(CC(C)C)CC(O)CN(c1ccccc1)S(=O)(=O)c1ccccc1[N+](=O)[O-] (centres undefined) | 6.94% (inactive)
41 | Nc1nc(NCC2CCCO2)nc(Nc2ccccc2F)c1[N+](=O)[O-] (centres undefined) | 12.4% (inactive)
42 | COC(=O)c1ccc(Oc2nc(NC(C)C)nc(SC)n2)cc1 | 20.5% (inactive)
43 | CN1CCN(c2cc3c(cc2F)c(=O)c(C(=O)O)cn3CCF)CC1 | 2.99% (inactive)
44 | Cc1[nH]n(-c2ccc(Cl)cc2)c(=O)c1/C=N/n1c(C)nc2ccccc2c1=O | 26.2% (inactive)
45 | O=c1c(-c2ccc(Cl)cc2)[n+]([O-])c2ccccc2n1OCc1nc2ccccc2[nH]1 | 11.1% (inactive)
46 | O=C(Nc1ccc(F)cc1F)N1CCCN(CCOc2ccccc2)CC1 | -11% (inactive)
47 | Cc1cc(C)cc(C(=O)NC(=S)Nc2ccc3[nH]c(=O)[nH]c3c2)c1 | 81.3% (active)
48 | O=C(Cn1c[n+](CC(=O)c2ccc([N+](=O)[O-])cc2)cn1)c1ccc([N+](=O)[O-])cc1 | -15.2% (inactive) and -12.2% (inactive)
49 | COc1ccc(C(CCNCc2ccccc2F)c2ccc(F)cc2)cc1 (centres undefined) | 79.4% (active)
